Laboratory results reported in PubChem BioAssay (NCATS).
Values joined by “and” are separate entries in the source; they are usually repeats but may differ in a detail not shown here. Equal entries are not always repeated. Records with an inconclusive call do not appear. Active and inactive are the calls of the source. The call rests on the fitted dose curve; in most records, active means well fitted curve in the direction sought with a large enough effect; inconclusive means small, poorly fitted or top-dose-only effect, or another doubt; inactive means no such curve, though single readings can be large; an effect the other way counts as inactive or inconclusive.

Legend:
[1] = Viability qHTS for spleen associated tyrosine kinase inhibitor (SYKi) naive MV4-11 cells (AID 1963823); further: nearly all actives have a fitted effect of over 40% in size
How it was run: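 Seeding of 500 SYKi-naive MV4-11 cells per well onto pre-dispensed compounds preceded a 72 hr incubation at 37 C. Luminescent CellTiter-Glo signal, read after 10 min at room temperature, reflected viable cells.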

[2] = Viability qHTS for spleen associated tyrosine kinase inhibitor (SYKi) drug resistant MV4-11 cells (AID 1963824); further: nearly all actives have a fitted effect of over 35% in size
How it was run: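 SYK-inhibitor-resistant MV4-11 AML cells were seeded at 500 per well onto compound and cultured 72 hours (37 °C, 5% CO2). CellTiter-Glo was then added, and after 10 min at room temperature, luminescence gave viability.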

[3] = Cellular viability qHTS for adrenocortical cancer (ACC) cell line SW-13 (AID 1963989); details: SW-13 ACC cells viability, CellTiter-Glo, 48 h; activity (max response): hits give low values; further: nearly all actives have a fitted effect of over 65% in size;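 on activity (max response): cells grown in serum-free medium with ITS supplement; on the % scale 0 is the no-effect control and ±100 the full control effect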
How it was run: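 48 h treatment, SW-13 in ITS/DMEM serum-free; doses up to 46 uM; readout CellTiter-Glo luminescence; curve fit four-parameter logistic.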

[4] = Cellular viability qHTS for adrenocortical cancer (ACC) cell line NCI-H295R (AID 1963990); further: nearly all actives have a fitted effect of over 60% in size
How it was run: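 Compound titrations (up to 46 uM final) are applied to NCI-H295R cultures for 48 h at 37C. Viable cell number is estimated by CellTiter-Glo signal, normalised to DMSO and doxorubicin controls.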
Potency means the concentration at half of the fitted maximal effect.

O=C(/C=C/c1cccc(S(=O)(=O)Nc2ccccc2)c1)NO
active: Potency [1] 563 nM and 417 nM | Potency [2] 282 nM and 332 nM | Potency [3] 3550 nM | Potency [4] 2510 nM

CCN(CC)CCNC(C(=O)OCCC(C)C)c1ccccc1 (stereo unspecified)
inactive: Potency [1] | Potency [2] | activity (max response) [3] -2.2% | Potency [4]

Cc1oc(=O)oc1COC(=O)[C@@H]1N2C(=O)[C@@H](NC(=O)[C@H](N)c3ccccc3)[C@H]2SC1(C)C
inactive: Potency [1] | Potency [2] | activity (max response) [3] 7.35% | Potency [4]

C=Cc1c(C)c2cc3[nH]c(cc4nc(cc5nc(cc1[nH]2)C(C)=C5CCC(=O)O)C(CCC(=O)O)=C4C)c(C)c3C=C
inactive: Potency [1] | Potency [2] | activity (max response) [3] -8.14% | Potency [4]

NC12CC3CC(CC(C3)C1)C2
inactive: Potency [1] | Potency [2] | activity (max response) [3] 13.7% and -1.26% | Potency [4]

Cc1ccc(C(C)OC(=O)C2(C)CCC(C(=O)O)C2(C)C)cc1 (stereo unspecified)
inactive: Potency [1] | Potency [2] | activity (max response) [3] 8.64% | Potency [4]

COc1c(Nc2ncc(Cl)c(N[C@H]3[C@H](C(N)=O)[C@@H]4C=C[C@@H]3C4)n2)ccc2c1CCC(N1CCOCC1)CC2 (stereo partly specified)
active: Potency [1] 130 nM | Potency [2] 366 nM | Potency [3] 15800 nM | Potency [4] 7940 nM

COc1ccc(-c2c(C)nn3c(NCCN4CCOCC4)cc(C)nc23)cc1OC
active: Potency [1] 8330 nM | Potency [2] 9200 nM
inactive: activity (max response) [3] 10.9% | Potency [4]

C[C@@H](Oc1cc(C(=O)Nc2ccc(C(=O)N3CCN(C)CC3)cc2)nnc1N)c1c(Cl)ccc(F)c1Cl
active: Potency [1] 1660 nM | Potency [2] 2630 nM | Potency [3] 17800 nM | Potency [4] 2820 nM

COc1ccccc1OCC(O)CO (stereo unspecified)
inactive: Potency [1] | Potency [2] | activity (max response) [3] 13.4% | Potency [4]

CO[C@H]1/C=C/O[C@@]2(C)Oc3c(C)c(O)c4c(O)c(c5c(c4c3C2=O)=NC2(CCN(CC(C)C)CC2)N=5)NC(=O)/C(C)=C/C=C/[C@H](C)[C@H](O)[C@@H](C)[C@@H](O)[C@@H](C)[C@H](OC(C)=O)[C@@H]1C
inactive: activity (max response) [3] -11.1% | Potency [4]
active: Potency [1] 18600 nM | Potency [2] 18600 nM

O=C(CCCl)NCCc1ccccc1
inactive: Potency [1] | Potency [2] | activity (max response) [3] -1.73% | Potency [4]

CCCCC(=O)OCC(=O)[C@]1(O)Cc2c(O)c3c(c(O)c2[C@@H](O[C@H]2C[C@H](NC(=O)C(F)(F)F)[C@H](O)[C@H](C)O2)C1)C(=O)c1c(OC)cccc1C3=O
active: Potency [1] 148 nM | Potency [2] 209 nM | Potency [3] 2820 nM | Potency [4] 3550 nM

COc1ccc(S(=O)(=O)Nc2cc(-c3csc(C#N)c3)ccc2C)cc1
active: Potency [1] 83.3 nM | Potency [2] 93.4 nM | Potency [3] 63.1 nM | Potency [4] 79.4 nM

C#C[C@]1(O)CC[C@H]2[C@@H]3[C@H](C)CC4=C(CCC(=O)C4)[C@H]3CC[C@@]21C
inactive: Potency [1] | activity (max response) [3] -17.1% | Potency [4]
active: Potency [2] 18600 nM

Cc1c(NC(C)C)c(=O)n(-c2ccccc2)n1C
inactive: Potency [1] | Potency [2] | activity (max response) [3] 8.03% | Potency [4]

Cc1cc(OCc2nnc(SC3CCCC3)n2-c2cccnc2)ccc1-c1ccc(S(C)(=O)=O)cc1
active: Potency [1] 184 nM | Potency [2] 116 nM
inactive: activity (max response) [3] -6.15% | Potency [4]

CCCNC(C)(C)COC(=O)c1ccccc1
inactive: Potency [1] | Potency [2] | activity (max response) [3] -2.6% | Potency [4]

CO[C@H]1O[C@@H]2O[C@@]3(C)CC[C@H]4[C@H](C)CC[C@@H]([C@H]1C)[C@@]24OO3
inactive: activity (max response) [3] 0.283% | Potency [4]
active: Potency [1] 1320 nM | Potency [2] 934 nM

COc1cc(C(N)=O)ccc1NC(=O)[C@@H]1N[C@@H](CC(C)(C)C)[C@@]2(C(=O)Nc3cc(Cl)ccc32)[C@H]1c1cccc(Cl)c1F
active: Potency [1] 5900 nM | Potency [2] 4680 nM | Potency [3] 15800 nM | Potency [4] 11200 nM

COc1ccc(S(=O)(=O)N(CCO)c2ccccc2CN(C)C/C=C/c2ccc(Cl)cc2)cc1
active: Potency [1] 4680 nM | Potency [2] 4680 nM | Potency [3] 10000 nM | Potency [4] 12600 nM

NC(=O)c1ccccc1Nc1ccnc(Nc2cccc(O)c2)n1
active: Potency [1] 372 nM | Potency [2] 326 nM | Potency [3] 17800 nM | Potency [4] 12600 nM

CN1C(=O)[C@@H](NC(=O)c2n[nH]c(Cc3ccccc3)n2)COc2ccccc21
inactive: Potency [1] | Potency [2] | activity (max response) [3] 8.85% | Potency [4]

CC1=C(CO)C(=O)O[C@@H]([C@@H](C)[C@H]2CC[C@H]3[C@@H]4C[C@H]5O[C@]56[C@@H](O)C=CC(=O)[C@]6(C)[C@H]4CC[C@]23C)C1
active: Potency [1] 296 nM | Potency [2] 317 nM and 263 nM | Potency [3] 1580 nM | Potency [4] 447 nM
